The record followed here is PubChem BioAssay (NCATS).

Test [1] addresses Bile acid receptor (Homo sapiens) (UniProt Q96RI1). The test can be described thus: qHTS assay for small molecule antagonists of farnesoid X receptor signaling (AID 588526; calls by dose curve; note: potency is the fitted concentration of half-maximal effect). Summed up: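 Antagonist mode: titrated compounds tested against chenodeoxycholic acid stimulation (normalized to 50 uM CDCA and DMSO) in GeneBLAzer HEK293T cells for 16 h. Beta-lactamase read by CCF4 fluorescence; IC50 from Hill fits.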
On the technique in general: Quantitative high-throughput screening tests each substance at several concentrations.

For test [2], the target named is Glucocorticoid receptor (Homo sapiens) (UniProt P04150). The test is described as follows: qHTS assay for small molecule agonists of glucocorticoid receptor signaling (AID 588532; active = well fitted curve in the direction sought with a large enough effect in the signal ratio, with a control signal flat; the % refers to the signal ratio;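 note: 100% = dexamethasone at 0.1 µM and 0% = DMSO only wells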). The conditions noted are these: HeLa MMTV-bla, beta-lactamase ratio, agonist, 18 h; stronger effect = higher value; percent of dexamethasone control, DMSO zero. The gist of the method: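 MMTV-bla HeLa beta-lactamase reporter cells in 1% charcoal/dextran FBS medium, compounds up to 92 uM for 18 h at 37 C, CCF4 readout; normalized to 0.1 uM dexamethasone (100%), EC50 and efficacy from Hill fits.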
Sequence of Glucocorticoid receptor (Homo sapiens) (P04150 whole entry, looked up): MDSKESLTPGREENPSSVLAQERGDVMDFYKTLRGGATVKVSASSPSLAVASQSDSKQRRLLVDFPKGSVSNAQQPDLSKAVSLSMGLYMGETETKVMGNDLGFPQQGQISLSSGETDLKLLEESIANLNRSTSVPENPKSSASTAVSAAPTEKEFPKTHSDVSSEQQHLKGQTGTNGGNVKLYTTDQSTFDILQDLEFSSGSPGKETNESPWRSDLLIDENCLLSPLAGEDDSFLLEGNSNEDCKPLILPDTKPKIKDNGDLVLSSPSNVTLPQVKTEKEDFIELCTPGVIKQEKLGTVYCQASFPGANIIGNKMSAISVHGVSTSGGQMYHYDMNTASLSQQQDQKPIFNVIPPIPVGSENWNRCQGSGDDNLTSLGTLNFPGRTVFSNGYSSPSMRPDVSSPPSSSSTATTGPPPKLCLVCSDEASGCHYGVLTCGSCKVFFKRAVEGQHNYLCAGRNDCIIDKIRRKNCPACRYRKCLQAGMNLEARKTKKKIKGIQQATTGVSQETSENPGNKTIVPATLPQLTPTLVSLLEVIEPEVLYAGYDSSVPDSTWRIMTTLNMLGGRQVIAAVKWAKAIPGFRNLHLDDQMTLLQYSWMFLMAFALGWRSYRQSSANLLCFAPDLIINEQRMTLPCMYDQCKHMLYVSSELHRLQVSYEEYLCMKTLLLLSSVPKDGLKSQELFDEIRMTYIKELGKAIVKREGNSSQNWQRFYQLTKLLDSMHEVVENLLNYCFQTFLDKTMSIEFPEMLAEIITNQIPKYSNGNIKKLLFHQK

For test [3] the target is unchanged. The test is described as follows: qHTS assay for small molecule antagonists of glucocorticoid receptor signaling (AID 588533; active = well fitted inhibition curve with a large enough effect in the signal ratio, with a control signal flat, not every such curve was filed as active; the % refers to the signal ratio; note: % is set by controls: 0 for no effect and ±100 for the full control effect). The gist of the method: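 Antagonist-mode qHTS: compound titrations added to GRE-bla HeLa cells, then dexamethasone 2 nM final; 18 h, 37 C. CCF4 FRET fluorescence normalized to dexamethasone and DMSO; IC50 from Hill fit.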
The target of test [4] is Peroxisome proliferator-activated receptor gamma (Homo sapiens) (UniProt P37231). The test can be described thus: qHTS assay for small molecule antagonists of peroxisome proliferator-activated receptor gamma signaling (AID 588537; active = well fitted inhibition curve with a large enough effect in the signal ratio, with a control signal flat, not every such curve was filed as active; the % refers to the signal ratio;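 note: reporter cells co-stimulated with 50 nM rosiglitazone agonist during compound treatment; % of control where 0% means no effect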). Summed up:
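Fluorescence at 460 and 530 nm (405 nm excitation) reported beta-lactamase cleavage of CCF4 after 2 h room-temperature loading. HEK293 reporter cells in 1% charcoal/dextran-treated FBS had received compound and rosiglitazone for 16 h.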

In test [5] the target is Vitamin D3 receptor (Homo sapiens) (UniProt P11473). The test can be described thus: qHTS assay for small molecule antagonists of vitamin D receptor signaling (AID 588541; calls by dose curve;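 note: receptor activated by calcitriol during compound treatment; series mostly up to about 77 µM; % is set by controls: 0 for no effect and ±100 for the full control effect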). Summed up:
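VDR-UAS-bla HEK293T cells in 2% charcoal-stripped FBS were stimulated with 1-alpha,25-dihydroxyvitamin D3 (3 nM final) plus compound for 16 h at 37 C. The beta-lactamase CCF4 readout was normalized to 50 nM agonist and DMSO, and Hill fits gave IC50.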

For test [6] the target is unchanged. The test can be described thus: qHTS assay for small molecule agonists of vitamin D receptor signaling (AID 588543; calls by dose curve;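 note: 0% = DMSO basal and 100% = reference agonist control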). The gist of the method:
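Reporter cells (HEK293T, VDR-UAS-bla) were seeded in medium with 2% charcoal-stripped serum and incubated 5 h, then compounds in concentration series were added for 16 h at 37 °C. Stimulation was scaled between DMSO basal and 50 nM 1α,25-dihydroxyvitamin D3.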

Test [7] is described as follows: qHTS assay for small molecule agonists of retinoid X receptor alpha signaling (AID 588544; calls by dose curve;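 for activation: 0% = DMSO basal wells and 100% = reference agonist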). The conditions noted are these: HEK293T RXRa-UAS-bla, beta-lactamase reporter, 18 h; 530 nm emission.
In test [8] the target is Retinoic acid receptor RXR-alpha (Homo sapiens) (UniProt P19793). Described as above.
Sequence of Retinoic acid receptor RXR-alpha (Homo sapiens) (P19793 whole entry, looked up): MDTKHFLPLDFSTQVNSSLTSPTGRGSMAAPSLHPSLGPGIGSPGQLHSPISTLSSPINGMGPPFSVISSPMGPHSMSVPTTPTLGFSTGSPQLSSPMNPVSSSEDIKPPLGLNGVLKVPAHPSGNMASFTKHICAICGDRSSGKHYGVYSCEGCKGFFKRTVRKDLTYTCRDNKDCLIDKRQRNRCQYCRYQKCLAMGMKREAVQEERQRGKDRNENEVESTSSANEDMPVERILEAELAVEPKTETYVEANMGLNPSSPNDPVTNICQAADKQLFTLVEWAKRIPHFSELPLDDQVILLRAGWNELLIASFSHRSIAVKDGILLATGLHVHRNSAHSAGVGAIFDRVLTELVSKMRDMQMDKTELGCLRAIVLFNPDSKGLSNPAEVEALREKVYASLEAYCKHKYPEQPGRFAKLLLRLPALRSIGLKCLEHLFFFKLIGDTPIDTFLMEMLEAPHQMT
The target in test [9] is Thyroid hormone receptor beta (Homo sapiens) (UniProt P10828). The test can be described thus: qHTS assay for small molecule agonists of thyroid hormone receptor beta signaling (AID 588545; calls by dose curve). Summed up:
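Cells (2500/well) were seeded, incubated 4 hrs at 37 C, dosed with a compound series, incubated 18 hrs, loaded with CCF4 dye for 2 hrs at RT, then read for fluorescence. Data were scaled between DMSO (0%) and 10 nM T3 (100%).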

A short description of test [10]: qHTS assay for small molecule antagonists of retinoid X receptor alpha signaling (AID 588546; active = well fitted inhibition curve with a large enough effect in the signal ratio, with a control signal flat, not every such curve was filed as active; the % refers to the signal ratio;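 note: cells stimulated with 9-cis-retinoic acid as agonist; % is set by controls: 0 for no effect and ±100 for the full control effect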). Particulars: HEK293T RXRa-UAS-bla, beta-lactamase ratio, antagonist mode; measured here: W530 green channel, cytotoxicity proxy. The gist of the method:
(§1)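 Beta-lactamase reporter inhibition, read as CCF4 fluorescence ratio (ex 405, em 460/530 nm) after 2 h at RT. HEK293T UAS-bla cells, 2500/well, were stimulated with 9-cis-RA at 500 or 100 nM final alongside test compound for 18 h at 37 C.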

The target of test [11] is Retinoic acid receptor RXR-alpha (Homo sapiens) (UniProt P19793). Described as above. The conditions noted are these: HEK293T RXRa-UAS-bla, beta-lactamase ratio, antagonist mode. Summed up:
as §1

The target of test [12] is Thyroid hormone receptor beta (Homo sapiens) (UniProt P10828). The test is described as follows: qHTS assay for small molecule antagonists of thyroid hormone receptor beta signaling (AID 588547; active = well fitted inhibition curve with a large enough effect in the signal ratio, with a control signal flat, not every such curve was filed as active; the % refers to the signal ratio;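 note: cells stimulated with 0.4 nM T3 agonist during compound exposure; series mostly up to about 77 µM; % is set by controls: 0 for no effect and ±100 for the full control effect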). Particulars: TR-UAS-bla HEK293, beta-lactamase ratio, antagonist mode, 18 h. The gist of the method: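 TR-UAS-bla GripTite HEK293 cells in 2% charcoal/dextran FBS medium; compounds 0.59 nM to 92 uM with T3 at 0.4nM final, 18 h at 37 C. Beta-lactamase read by CCF4 fluorescence (460/530 nm); Hill fits gave IC50 and efficacy.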
Sequence of Thyroid hormone receptor beta (Homo sapiens) (P10828 whole entry, looked up): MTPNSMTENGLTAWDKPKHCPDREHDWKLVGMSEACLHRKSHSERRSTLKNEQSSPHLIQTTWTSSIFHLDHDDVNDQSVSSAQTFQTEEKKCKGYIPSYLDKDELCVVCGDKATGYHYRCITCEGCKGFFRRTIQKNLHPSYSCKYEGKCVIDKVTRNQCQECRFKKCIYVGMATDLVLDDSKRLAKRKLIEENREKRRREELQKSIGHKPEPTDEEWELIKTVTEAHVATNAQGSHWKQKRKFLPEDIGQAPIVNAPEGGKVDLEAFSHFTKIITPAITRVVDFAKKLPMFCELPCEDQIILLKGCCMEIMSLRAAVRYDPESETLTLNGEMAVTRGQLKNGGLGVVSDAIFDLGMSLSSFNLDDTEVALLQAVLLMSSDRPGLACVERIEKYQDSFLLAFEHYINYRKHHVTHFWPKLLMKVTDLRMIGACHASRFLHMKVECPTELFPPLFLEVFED

For test [13], the target named is Luciferin 4-monooxygenase (Photinus pyralis) (UniProt P08659). The test can be described thus: Biochemical firefly luciferase enzyme assay for NPC (AID 624030).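 Note: purified P. pyralis luciferase at 10 nM with luciferin and ATP substrate; series mostly up to about 59 µM; 0% = DMSO and -100% = full luciferase inhibition by PTC124 control; nearly all actives have a fitted effect of over 70% in size.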 The gist of the method:
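Purified P. pyralis luciferase at 10 nM in 50 mM Tris Acetate (final), luminescence read within 5 minutes of enzyme addition to compounds. Activity normalised to PTC124 versus DMSO; concentration-response curves classed by r2, magnitude and activity.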

In test [14] the target is Voltage-gated inwardly rectifying potassium channel KCNH2 (Homo sapiens) (UniProt Q12809). The test can be described thus: qHTS Assay for Small Molecule Inhibitors of the Human hERG Channel Activity (AID 588834).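 Note: top concentration of the series differs between compounds; % is set by controls: 0 for no effect and ±100 for the full control effect; lower thallium flux fluorescence means stronger hERG block; nearly all actives have a fitted effect of over 50% in size.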 Summed up: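 Step 1: BacMam hERG transduction of U2OS, 4 hrs RT. Step 2: overnight 37 °C, plate 2000 cells/well, 4 hr. Step 3: FluxOR load, compound 10 min, stimulate, read fluorescence.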
Sequence of Voltage-gated inwardly rectifying potassium channel KCNH2 (Homo sapiens) (Q12809 whole entry, looked up): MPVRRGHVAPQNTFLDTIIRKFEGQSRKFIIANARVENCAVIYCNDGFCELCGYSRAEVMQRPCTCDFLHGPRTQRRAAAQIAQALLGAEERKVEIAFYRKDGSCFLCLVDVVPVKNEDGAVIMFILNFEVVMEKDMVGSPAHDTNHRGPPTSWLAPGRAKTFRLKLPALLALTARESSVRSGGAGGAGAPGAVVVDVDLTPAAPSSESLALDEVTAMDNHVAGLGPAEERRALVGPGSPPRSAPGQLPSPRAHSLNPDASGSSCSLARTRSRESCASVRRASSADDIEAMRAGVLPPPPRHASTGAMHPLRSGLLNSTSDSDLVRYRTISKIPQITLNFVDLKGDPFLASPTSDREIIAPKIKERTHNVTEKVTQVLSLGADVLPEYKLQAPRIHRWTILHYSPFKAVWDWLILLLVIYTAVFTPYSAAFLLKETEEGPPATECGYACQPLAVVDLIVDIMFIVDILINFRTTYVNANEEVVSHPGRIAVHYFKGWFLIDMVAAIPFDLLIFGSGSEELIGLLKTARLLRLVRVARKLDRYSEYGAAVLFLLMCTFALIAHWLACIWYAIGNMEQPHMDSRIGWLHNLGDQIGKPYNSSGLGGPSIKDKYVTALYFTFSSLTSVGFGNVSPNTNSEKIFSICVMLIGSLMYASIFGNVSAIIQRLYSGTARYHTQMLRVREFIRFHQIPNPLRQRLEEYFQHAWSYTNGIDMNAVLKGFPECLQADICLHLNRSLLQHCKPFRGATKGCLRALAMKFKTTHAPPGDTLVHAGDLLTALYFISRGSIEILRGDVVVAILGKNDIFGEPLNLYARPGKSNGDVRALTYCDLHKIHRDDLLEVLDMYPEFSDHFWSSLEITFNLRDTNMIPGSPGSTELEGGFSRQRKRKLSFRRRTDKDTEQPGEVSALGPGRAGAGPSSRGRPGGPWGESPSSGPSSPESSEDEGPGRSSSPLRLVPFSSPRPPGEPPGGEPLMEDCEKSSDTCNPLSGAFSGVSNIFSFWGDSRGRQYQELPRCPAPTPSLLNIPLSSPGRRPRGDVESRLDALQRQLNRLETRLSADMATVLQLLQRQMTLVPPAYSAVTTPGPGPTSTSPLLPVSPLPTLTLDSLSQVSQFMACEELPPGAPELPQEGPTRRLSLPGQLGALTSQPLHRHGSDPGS

A short description of test [15]: S16 Schwann cell viability assay (CellTiter-Glo assay) (AID 624031).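 Note: series mostly up to about 58 µM; plate controls were DMSO-treated cells for no effect and cell-free wells for full effect; nearly all actives have a fitted effect of over 70% in size.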 Summed up: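 CellTiter-Glo ATP luminescence counter-screen in untransfected S16 rat Schwann cells, 24h compound exposure at 37 degree Celsius after overnight seeding (500-750 cells/well); response scaled between cell-free wells and DMSO (0% activity), curves classed by r2 and magnitude.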
For orientation: ATP-based viability assays read luminescence as a measure of living cells.

Test [16] in a line: S16 Schwann cell PMP22 intronic element firefly luciferase assay (AID 624032).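 Note: series mostly up to about 58 µM; plate controls were DMSO for no effect and PTC124 positive control mean for full effect; nearly all actives have a fitted effect of over 30% in size.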 Summed up:
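Rat S16 Schwann cells stably carrying firefly luciferase driven by a PMP22 intronic element, in 10% FBS, treated 24 h at 37 C. ONE-Glo luminescence normalized to PTC124 control and DMSO (0%); curves classed by r2, magnitude and activity.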

Test [17] is described as follows: qHTS assay for small molecule antagonists of peroxisome proliferator-activated receptor delta signaling (AID 588535; active = well fitted inhibition curve with a large enough effect in the signal ratio, with a control signal flat, not every such curve was filed as active; the % refers to the signal ratio;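 for max response: cells co-treated with a PPAR-delta agonist as stimulator during compound exposure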). The conditions noted are these: HEK293T PPARd-UAS-bla, beta-lactamase FRET ratio, 18 h; 460 nm channel. The gist of the method: (§2)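 Fluorescence from CCF4-loaded GeneBLAzer PPAR-delta-UAS-bla HEK293T cells (2 hrs RT loading) quantified reporter inhibition after an 18 hr, 37 C compound exposure across a titration.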

The target of test [18] is Peroxisome proliferator-activated receptor delta (Homo sapiens) (UniProt Q03181). Described as above. Summed up: as §2
The target of test [19] is Peroxisome proliferator-activated receptor gamma (Homo sapiens) (UniProt P37231). The test is described as follows: qHTS assay for small molecule agonists of peroxisome proliferator-activated receptor gamma signaling (AID 588536; active = well fitted curve in the direction sought with a large enough effect in the signal ratio, with a control signal flat, not every such curve was filed as active; the % refers to the signal ratio;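 note: 0% = DMSO basal wells and 100% = rosiglitazone at 2 µM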). Summed up:
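Compound treatment: 16 h, 37 C, HEK293 GeneBLAzer cells. Detection: CCF4, 2 h RT. Values: Hill-fit EC50, efficacy as % of 2 uM rosiglitazone.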

A short description of test [20]: S16 Schwann cell PMP22 intronic element beta-lactamase assay (AID 624044; calls by dose curve;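 note: 0% = DMSO and -100% = potassium clavulanate positive control; nearly all actives have a fitted effect of over 15% in size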). Summed up: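 Beta-lactamase reporter under a PMP22 intronic regulatory element in stable S16 rat Schwann cells; 24 h compound exposure. 460 nm blue signal normalized between DMSO (0%) and potassium clavulanate, with 535 nm FRET tracking viability; curves classed by r2 and response.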

Inconclusive results are not listed. Calls of active or inactive are those of the source. Unless noted, calls come from the whole dose curve; as a rule, active = well fitted curve in the direction sought with a large enough effect; inconclusive = small, poorly fitted or top-dose-only effect, or another doubt; inactive = no such curve, though single readings can be large; an effect the other way counts as inactive or inconclusive.

Sequence of Vitamin D3 receptor (Homo sapiens) (P11473 whole entry, looked up): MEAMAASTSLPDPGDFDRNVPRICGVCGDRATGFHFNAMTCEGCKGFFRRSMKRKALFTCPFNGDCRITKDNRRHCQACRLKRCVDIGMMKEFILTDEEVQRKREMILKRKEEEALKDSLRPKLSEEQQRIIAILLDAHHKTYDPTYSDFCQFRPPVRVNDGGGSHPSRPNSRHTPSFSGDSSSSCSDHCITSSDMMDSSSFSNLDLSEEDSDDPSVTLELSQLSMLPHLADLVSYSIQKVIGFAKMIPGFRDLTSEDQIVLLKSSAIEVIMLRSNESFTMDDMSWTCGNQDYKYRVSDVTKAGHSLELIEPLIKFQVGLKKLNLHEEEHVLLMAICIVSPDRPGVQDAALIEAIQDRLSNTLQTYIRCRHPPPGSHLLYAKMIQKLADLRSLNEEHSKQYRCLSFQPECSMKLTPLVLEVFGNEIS
Sequence of Luciferin 4-monooxygenase (Photinus pyralis) (P08659 whole entry, looked up): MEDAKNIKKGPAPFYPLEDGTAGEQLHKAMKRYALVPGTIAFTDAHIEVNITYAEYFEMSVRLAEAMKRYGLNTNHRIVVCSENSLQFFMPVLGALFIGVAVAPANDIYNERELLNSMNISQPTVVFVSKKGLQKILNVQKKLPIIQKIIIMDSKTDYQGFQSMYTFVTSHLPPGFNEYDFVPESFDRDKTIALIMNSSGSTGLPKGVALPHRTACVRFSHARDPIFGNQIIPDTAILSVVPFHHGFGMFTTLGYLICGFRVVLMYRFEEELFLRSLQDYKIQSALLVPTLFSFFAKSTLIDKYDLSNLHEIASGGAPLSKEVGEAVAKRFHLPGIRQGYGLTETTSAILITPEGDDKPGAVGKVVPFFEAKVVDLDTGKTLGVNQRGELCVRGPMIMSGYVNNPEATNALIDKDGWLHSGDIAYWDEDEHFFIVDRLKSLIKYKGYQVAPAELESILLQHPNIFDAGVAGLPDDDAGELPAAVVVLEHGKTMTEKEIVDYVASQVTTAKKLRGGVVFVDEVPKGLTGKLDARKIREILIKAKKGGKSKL
Sequence of Peroxisome proliferator-activated receptor gamma (Homo sapiens) (P37231 whole entry, looked up): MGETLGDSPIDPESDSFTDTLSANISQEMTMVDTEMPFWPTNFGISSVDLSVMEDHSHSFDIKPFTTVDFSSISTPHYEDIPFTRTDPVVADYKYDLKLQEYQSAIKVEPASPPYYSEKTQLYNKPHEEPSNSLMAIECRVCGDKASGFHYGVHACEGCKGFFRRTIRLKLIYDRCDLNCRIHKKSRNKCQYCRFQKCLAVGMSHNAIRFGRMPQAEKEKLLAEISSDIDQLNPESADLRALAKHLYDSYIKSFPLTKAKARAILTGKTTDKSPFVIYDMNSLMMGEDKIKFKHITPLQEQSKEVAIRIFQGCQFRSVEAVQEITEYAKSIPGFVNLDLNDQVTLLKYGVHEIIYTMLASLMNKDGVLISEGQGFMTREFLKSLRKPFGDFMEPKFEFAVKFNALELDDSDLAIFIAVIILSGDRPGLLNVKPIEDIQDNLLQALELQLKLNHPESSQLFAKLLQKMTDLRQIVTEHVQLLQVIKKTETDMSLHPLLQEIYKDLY
Sequence of Bile acid receptor (Homo sapiens) (Q96RI1 whole entry, looked up): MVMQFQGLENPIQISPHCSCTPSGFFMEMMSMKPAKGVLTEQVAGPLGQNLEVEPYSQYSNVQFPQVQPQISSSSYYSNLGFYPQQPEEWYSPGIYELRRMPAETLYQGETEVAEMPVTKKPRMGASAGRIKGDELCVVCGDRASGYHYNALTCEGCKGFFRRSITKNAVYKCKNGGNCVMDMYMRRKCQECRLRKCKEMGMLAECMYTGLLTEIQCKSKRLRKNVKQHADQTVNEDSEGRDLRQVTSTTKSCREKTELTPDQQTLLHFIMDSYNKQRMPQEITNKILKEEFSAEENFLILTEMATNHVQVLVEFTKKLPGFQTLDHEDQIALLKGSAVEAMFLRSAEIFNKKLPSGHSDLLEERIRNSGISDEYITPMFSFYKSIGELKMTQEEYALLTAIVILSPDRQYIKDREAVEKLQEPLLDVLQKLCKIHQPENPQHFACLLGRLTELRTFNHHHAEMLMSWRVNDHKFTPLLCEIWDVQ

For the molecule `O=C1c2cccc(O)c2C(=O)c2c(O)cc(CO)cc21`, the Potency result in test [1] and in [3] was “inactive” throughout. Also, the activation in test [2] is -14.5% (inactive). Moreover, the molecule was classed as inactive in test [4], in [5], in test [6], in test [8] and in [9]. Also, the max response in test [7] was 11.8%; in test [10], -0.0097%; in [11], 15.1% (inactive). For the same molecule, the activity change % (negative = inhibition) in test [12] was 26.1% (inactive).

Take `CC1(C)[C@H](O[C@H]2O[C@H](C(=O)O)[C@@H](O)[C@H](O)[C@H]2O[C@@H]2O[C@H](C(=O)O)[C@@H](O)[C@H](O)[C@H]2O)CC[C@@]2(C)[C@H]1CC[C@]1(C)[C@H]2C(=O)C=C2[C@H]3C[C@@](C)(C(=O)O)CC[C@]3(C)CC[C@]21C`: in test [13], the molecule was called inactive.

For `N=c1ccn2c(n1)O[C@H]1[C@@H](O)[C@@H](CO)O[C@H]12`, the molecule was called inactive in test [14].

Consider `Nc1ccn(C[C@@H](CO)OCP(=O)(O)O)c(=O)n1`, for which the molecule was classed as inactive in [13].

`COc1cccc2c1C(=O)c1c(O)c3c(c(O)c1C2=O)C[C@@](O)(C(=O)CO)C[C@@H]3O[C@H]1C[C@H](N)[C@H](OC2CCCCO2)[C@H](C)O1` (some centres undefined): the outcome in test [15] was inactive. The Potency entry in [16] is “inactive”.

With `Cc1onc(-c2ccccc2)c1C(=O)N[C@@H]1C(=O)N2[C@@H](C(=O)O)C(C)(C)S[C@@H]12`, the molecule was classed as inactive in test [13].

With `N[C@H]1CN(c2c(F)cc3c(=O)c(C(=O)O)cn(C4C[C@@H]4F)c3c2Cl)CC12CC2` (some centres undefined), the result in test [13] was inactive.

For `CCCCCCCN(CC)CCCC(O)c1ccc(NS(C)(=O)=O)cc1` (centres undefined), the molecule was called inactive in test [13].

For `Nc1ccn(C2CO[C@H](CO)O2)c(=O)n1` (some centres undefined), the call in test [13] was inactive.

In the case of `CCCCCCCCCCCCCCCC(=O)OC[C@@H](NC(=O)C(Cl)Cl)[C@H](O)c1ccc([N+](=O)[O-])cc1`, the call in test [13] was inactive.

Turning to `Cc1cc(O)c2c(c1)C(=O)c1cccc(O)c1C2=O`, the Potency result in test [1] and in test [3] was “inactive” throughout. Moreover, the max response was -38.7% in [17], 0.103% in test [7], -3.99% in test [10] and 11.5% (inactive) in [11]. For the same molecule, the molecule was called inactive in test [18], in [19], in [4], in [5], in test [6] and in [8]. In addition, the molecule was called inactive in [14]. For the same molecule, the activity change % (negative = inhibition) in [12] was 3.18% (inactive).

For `COc1ccc2c(c1OC)C(=O)OC2[C@H]1c2c(cc3c(c2OC)OCO3)CCN1C` (some centres undefined), the molecule was classed as inactive in test [13] and in [15]. Also, the Potency result in [16] and in test [20] was “inactive” in each case.

For `CC(C=CC1=C(C)CCCC1(C)C)=CC=CC(C)=CC(=O)Nc1ccc(O)cc1`, in [1], the Potency is 39.8 µM (active). The activation in [2] is 5.23% (inactive). Also, the molecule was called inactive in test [6] and in [9].
